Results as given in publication PMC11062922 (Nature Chemical Biology, 2023).

How the values were obtained:
IRAK4 = settings: compound concentrations:3nM, 10nM, 30nM, 100nM, 300nM, 1000nM, 3000nM, 30000nM,R2:0.93116388715812703,slope:1.4824347437463801,EC50 Standard Error, by the legend:Standard error of the EC50 estimation as provided by the drc package.
MAP3K11 = settings: compound concentrations:3nM, 10nM, 30nM, 100nM, 300nM, 1000nM, 3000nM, 30000nM,R2:0.99429213742215306,slope:0.76505348781975802,EC50 Standard Error, by the legend:Standard error of the EC50 estimation as provided by the drc package.
MAP4K2 = settings: compound concentrations:3nM, 10nM, 30nM, 100nM, 300nM, 1000nM, 3000nM, 30000nM,R2:0.97693743702181501,slope:1.5044165115380901,EC50 Standard Error, by the legend:Standard error of the EC50 estimation as provided by the drc package.
MARK2 = settings: compound concentrations:3nM, 10nM, 30nM, 100nM, 300nM, 1000nM, 3000nM, 30000nM,R2:0.98471401601648001,slope:1.6013857186590299,EC50 Standard Error, by the legend:Standard error of the EC50 estimation as provided by the drc package.
MARK3 = settings: compound concentrations:3nM, 10nM, 30nM, 100nM, 300nM, 1000nM, 3000nM, 30000nM,R2:0.98601648224136496,slope:1.5139039229536799,EC50 Standard Error, by the legend:Standard error of the EC50 estimation as provided by the drc package.
MARK4 = settings: compound concentrations:3nM, 10nM, 30nM, 100nM, 300nM, 1000nM, 3000nM, 30000nM,R2:0.98999073963654005,slope:9.1146195696381707,EC50 Standard Error, by the legend:Standard error of the EC50 estimation as provided by the drc package.
NEK1 = settings: compound concentrations:3nM, 10nM, 30nM, 100nM, 300nM, 1000nM, 3000nM, 30000nM,R2:0.97961263644427599,slope:0.99029629152452003,EC50 Standard Error, by the legend:Standard error of the EC50 estimation as provided by the drc package.
NUAK1 = settings: compound concentrations:3nM, 10nM, 30nM, 100nM, 300nM, 1000nM, 3000nM, 30000nM,R2:0.91267183430565202,slope:2.53834648929845,EC50 Standard Error, by the legend:Standard error of the EC50 estimation as provided by the drc package.
PAK4 = settings: compound concentrations:3nM, 10nM, 30nM, 100nM, 300nM, 1000nM, 3000nM, 30000nM,R2:0.99818475591728295,slope:0.99089042450123299,EC50 Standard Error, by the legend:Standard error of the EC50 estimation as provided by the drc package.
PDPK1;PDPK2P = settings: compound concentrations:3nM, 10nM, 30nM, 100nM, 300nM, 1000nM, 3000nM, 30000nM,R2:0.91971580292243504,slope:1.29280126727837,EC50 Standard Error, by the legend:Standard error of the EC50 estimation as provided by the drc package.
PHKG2 = settings: compound concentrations:3nM, 10nM, 30nM, 100nM, 300nM, 1000nM, 3000nM, 30000nM,R2:0.987331752692992,slope:1.79353666450797,EC50 Standard Error, by the legend:Standard error of the EC50 estimation as provided by the drc package.
PLK4 = settings: compound concentrations:3nM, 10nM, 30nM, 100nM, 300nM, 1000nM, 3000nM, 30000nM,R2:0.98129496676024397,slope:1.0145275307596699,EC50 Standard Error, by the legend:Standard error of the EC50 estimation as provided by the drc package.
PRKD2 = settings: compound concentrations:3nM, 10nM, 30nM, 100nM, 300nM, 1000nM, 3000nM, 30000nM,R2:0.99348954984815097,slope:2.8520769192550901,EC50 Standard Error, by the legend:Standard error of the EC50 estimation as provided by the drc package.
PRKD3 = settings: compound concentrations:3nM, 10nM, 30nM, 100nM, 300nM, 1000nM, 3000nM, 30000nM,R2:0.98624890214185301,slope:1.3007514421669799,EC50 Standard Error, by the legend:Standard error of the EC50 estimation as provided by the drc package.
Q6ZSR9 = Q6ZSR9 (human, UniProt Q6ZSR9); settings: compound concentrations:3nM, 10nM, 30nM, 100nM, 300nM, 1000nM, 3000nM, 30000nM,R2:0.98031780619019204,slope:1.5136598557560801,EC50 Standard Error, by the legend:Standard error of the EC50 estimation as provided by the drc package.
RET = settings: compound concentrations:3nM, 10nM, 30nM, 100nM, 300nM, 1000nM, 3000nM, 30000nM,R2:0.99332600963227702,slope:0.91132357301438205,EC50 Standard Error, by the legend:Standard error of the EC50 estimation as provided by the drc package.
SIK2 = settings: compound concentrations:3nM, 10nM, 30nM, 100nM, 300nM, 1000nM, 3000nM, 30000nM,R2:0.98900734002019797,slope:1.1146515084845601,EC50 Standard Error, by the legend:Standard error of the EC50 estimation as provided by the drc package.
SLK = settings: compound concentrations:3nM, 10nM, 30nM, 100nM, 300nM, 1000nM, 3000nM, 30000nM,R2:0.98664495046468503,slope:1.29889224696913,EC50 Standard Error, by the legend:Standard error of the EC50 estimation as provided by the drc package.
STK10 = settings: compound concentrations:3nM, 10nM, 30nM, 100nM, 300nM, 1000nM, 3000nM, 30000nM,R2:0.96114701391993196,slope:1.3567914051898999,EC50 Standard Error, by the legend:Standard error of the EC50 estimation as provided by the drc package.
STK3 = settings: compound concentrations:3nM, 10nM, 30nM, 100nM, 300nM, 1000nM, 3000nM, 30000nM,R2:0.98274097972393204,slope:1.3616846231778099,EC50 Standard Error, by the legend:Standard error of the EC50 estimation as provided by the drc package.

Chain of Q6ZSR9 (Q6ZSR9 whole entry, looked up): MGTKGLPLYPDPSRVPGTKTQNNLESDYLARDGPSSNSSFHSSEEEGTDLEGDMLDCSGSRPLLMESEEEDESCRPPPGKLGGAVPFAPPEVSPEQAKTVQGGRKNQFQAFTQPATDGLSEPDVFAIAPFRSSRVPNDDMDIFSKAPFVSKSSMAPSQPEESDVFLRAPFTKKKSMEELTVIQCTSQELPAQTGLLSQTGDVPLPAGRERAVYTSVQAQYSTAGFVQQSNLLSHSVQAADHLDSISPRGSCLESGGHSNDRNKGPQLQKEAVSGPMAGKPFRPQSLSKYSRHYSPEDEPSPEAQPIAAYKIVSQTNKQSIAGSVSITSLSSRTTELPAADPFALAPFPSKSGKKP

In the case of TAK659, the EC50 (IRAK4) is reported as 0.718 µM, the Kd (IRAK4; read-out: apparent Kd) is reported as 0.675 µM and the EC50 (MAP3K11) is reported as 9.09 µM. For the same substance, the Kd (MAP3K11; read-out: apparent Kd) was 7.19 µM, the EC50 (MAP4K2) was 0.595 µM and the Kd (MAP4K2; read-out: apparent Kd) was 0.459 µM. For the same substance, the EC50 (MARK2) was 0.837 µM, the Kd (MARK2; read-out: apparent Kd) was 0.762 µM and the EC50 (MARK3) was 0.68 µM. For the same substance, the Kd (MARK3; read-out: apparent Kd) was 0.67 µM, the EC50 (MARK4) was 1.05 µM and the Kd (MARK4; read-out: apparent Kd) was 1.05 µM. For the same substance, the EC50 (NEK1) was 0.589 µM, the Kd (NEK1; read-out: apparent Kd) was 0.529 µM and the EC50 (NUAK1) was 1.02 µM. It also gave a Kd (NUAK1; read-out: apparent Kd) of 0.312 µM, an EC50 (PAK4) of 0.336 µM and a Kd (PAK4; read-out: apparent Kd) of 0.276 µM. It also gave an EC50 (PDPK1;PDPK2P) of 0.639 µM, a Kd (PDPK1;PDPK2P; read-out: apparent Kd) of 0.639 µM and an EC50 (PHKG2) of 0.201 µM. For the same substance, the Kd (PHKG2; read-out: apparent Kd) was 0.201 µM, the EC50 (PLK4) was 0.148 µM and the Kd (PLK4; read-out: apparent Kd) was 0.0772 µM. For the same substance, the EC50 (PRKD2) was 1.01 µM, the Kd (PRKD2; read-out: apparent Kd) was 0.895 µM and the EC50 (PRKD3) was 1.41 µM. The Kd (PRKD3; read-out: apparent Kd) was 1.18 µM, the EC50 (Q6ZSR9) was 0.566 µM and the Kd (Q6ZSR9; read-out: apparent Kd) was 0.493 µM. It also gave an EC50 (RET) of 0.0227 µM, a Kd (RET; read-out: apparent Kd) of 0.0121 µM and an EC50 (SIK2) of 0.26 µM. It also gave a Kd (SIK2; read-out: apparent Kd) of 0.14 µM, an EC50 (SLK) of 0.516 µM and a Kd (SLK; read-out: apparent Kd) of 0.516 µM. It also gave an EC50 (STK10) of 0.725 µM, a Kd (STK10; read-out: apparent Kd) of 0.725 µM and an EC50 (STK3) of 0.742 µM. The Kd (STK3; read-out: apparent Kd) was 0.683 µM.
